The text below walks through data of publication PMC7862700, “An all-to-all approach to the identification of sequence-specific readers for epigenetic DNA modifications on cytosine”.

Common to all, as to test: DAPPL (digital affinity profiling via proximity ligation, sequencing); 10 mM Tris-HCl pH 7.5, 50 mM NaCl, 1 mM DTT, 4% glycerol, room temperature, 30 min; GST-TFs on glutathione beads, 16-mer random dsDNA library, 0.1% formaldehyde crosslink after washing; high values mean tight binding
One assay has as its target T1, FEV (Homo sapiens, UniProt Q99581 1-238).
T1 sequence: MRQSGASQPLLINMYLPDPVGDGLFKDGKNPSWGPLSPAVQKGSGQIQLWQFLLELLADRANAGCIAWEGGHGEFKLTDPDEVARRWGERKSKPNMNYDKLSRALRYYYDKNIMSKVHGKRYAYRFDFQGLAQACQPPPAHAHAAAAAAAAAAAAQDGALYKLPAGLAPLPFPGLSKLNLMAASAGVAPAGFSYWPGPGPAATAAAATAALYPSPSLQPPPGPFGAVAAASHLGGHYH
The conditions noted are these: protein: recombinant; tags: N-terminal GST; dsDNA, one strand shown. The method in brief: (§1)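 Each value of binding signal is a hexamer's read frequency for a factor divided by the same hexamer's frequency in the tag-only sample. Barcoded, bead-captured GST fusions of human transcription factors made in yeast were pooled with that sample and incubated with 200 nmole of a random double-stranded 16-mer DNA library in Tris/NaCl/DTT/glycerol buffer at room temperature for 30 min. Washing, 0.1% formaldehyde crosslinking, proximity ligation, PCR and Illumina NextSeq500 sequencing followed.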

In the next assay the target is ETV5 (Homo sapiens, UniProt P41161 1-510). The conditions noted are these: protein: recombinant; tags: N-terminal GST; dsDNA, one strand shown. A digest of the protocol: as §1
Sequence of ETV5 (P41161 whole entry): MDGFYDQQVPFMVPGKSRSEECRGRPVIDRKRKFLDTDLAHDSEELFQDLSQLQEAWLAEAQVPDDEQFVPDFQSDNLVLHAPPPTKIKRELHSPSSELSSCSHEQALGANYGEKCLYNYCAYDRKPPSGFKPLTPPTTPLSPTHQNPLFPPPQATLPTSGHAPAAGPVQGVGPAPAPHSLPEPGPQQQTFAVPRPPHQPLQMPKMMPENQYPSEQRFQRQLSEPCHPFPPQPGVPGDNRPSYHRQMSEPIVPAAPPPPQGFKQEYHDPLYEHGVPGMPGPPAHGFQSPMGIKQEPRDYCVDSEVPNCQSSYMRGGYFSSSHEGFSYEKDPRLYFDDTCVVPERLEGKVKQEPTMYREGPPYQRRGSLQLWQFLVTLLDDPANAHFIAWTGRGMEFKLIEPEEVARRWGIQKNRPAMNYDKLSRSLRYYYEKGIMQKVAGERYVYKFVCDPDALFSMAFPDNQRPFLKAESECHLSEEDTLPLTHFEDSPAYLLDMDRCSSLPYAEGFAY
In the next assay the target is HSF1 (Homo sapiens, UniProt Q00613 1-529). The conditions noted are these: protein: recombinant; tags: N-terminal GST; chain copies: 3; dsDNA, one strand shown. The method in brief:
as §1

The target of the next assay is T2, SPIC (Homo sapiens, UniProt Q8N5J4 1-248).
T2 sequence: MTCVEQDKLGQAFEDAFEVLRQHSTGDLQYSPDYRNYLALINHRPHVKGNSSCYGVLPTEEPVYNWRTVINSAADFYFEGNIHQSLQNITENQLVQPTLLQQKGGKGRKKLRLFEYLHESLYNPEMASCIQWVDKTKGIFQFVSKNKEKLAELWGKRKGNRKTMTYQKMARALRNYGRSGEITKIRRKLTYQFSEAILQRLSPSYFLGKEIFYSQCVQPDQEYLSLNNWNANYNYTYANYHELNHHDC
The conditions noted are these: protein: recombinant; tags: N-terminal GST; dsDNA, one strand shown. A digest of the protocol: as §1

The target of a further assay is ELF4 (Homo sapiens, UniProt Q99607 1-663). The conditions noted are these: protein: recombinant; tags: N-terminal GST; dsDNA, one strand shown. A digest of the protocol: as §1
Sequence of ELF4 (Q99607 whole entry): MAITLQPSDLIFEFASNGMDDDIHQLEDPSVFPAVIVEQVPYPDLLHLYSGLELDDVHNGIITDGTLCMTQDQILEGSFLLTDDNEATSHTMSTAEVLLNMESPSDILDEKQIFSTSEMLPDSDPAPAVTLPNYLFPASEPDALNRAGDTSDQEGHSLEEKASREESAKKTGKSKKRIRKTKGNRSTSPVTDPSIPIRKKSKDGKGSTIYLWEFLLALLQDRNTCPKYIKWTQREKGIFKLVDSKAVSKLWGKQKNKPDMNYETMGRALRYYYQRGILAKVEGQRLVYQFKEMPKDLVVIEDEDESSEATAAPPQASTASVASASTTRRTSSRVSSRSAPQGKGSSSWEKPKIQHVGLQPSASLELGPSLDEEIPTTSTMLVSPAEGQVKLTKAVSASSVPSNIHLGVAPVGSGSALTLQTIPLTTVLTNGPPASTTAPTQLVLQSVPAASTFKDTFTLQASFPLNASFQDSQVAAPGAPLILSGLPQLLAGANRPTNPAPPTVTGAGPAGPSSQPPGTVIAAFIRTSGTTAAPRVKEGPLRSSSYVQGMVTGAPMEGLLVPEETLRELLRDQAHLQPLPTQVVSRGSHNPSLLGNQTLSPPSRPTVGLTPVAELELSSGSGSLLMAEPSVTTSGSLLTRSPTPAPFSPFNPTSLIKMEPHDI
For another assay, the target named is T3, ELK4 (Homo sapiens, UniProt P28324-2 1-405).
T3 sequence: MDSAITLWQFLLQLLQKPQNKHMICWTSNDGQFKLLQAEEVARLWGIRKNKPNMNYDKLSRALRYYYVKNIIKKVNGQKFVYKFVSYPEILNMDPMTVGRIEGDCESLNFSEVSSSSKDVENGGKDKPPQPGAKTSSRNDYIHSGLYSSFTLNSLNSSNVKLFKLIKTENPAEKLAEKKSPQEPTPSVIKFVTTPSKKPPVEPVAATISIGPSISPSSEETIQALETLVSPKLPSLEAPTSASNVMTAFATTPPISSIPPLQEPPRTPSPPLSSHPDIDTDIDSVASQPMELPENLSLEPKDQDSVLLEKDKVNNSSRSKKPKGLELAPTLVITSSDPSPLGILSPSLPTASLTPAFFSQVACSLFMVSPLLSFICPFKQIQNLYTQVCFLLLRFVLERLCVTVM
The conditions noted are these: protein: recombinant; tags: N-terminal GST; dsDNA, one strand shown. The method in brief: as §1

Another assay deals with T4, ETV2 (Homo sapiens, UniProt O00321 1-342).
T4 sequence: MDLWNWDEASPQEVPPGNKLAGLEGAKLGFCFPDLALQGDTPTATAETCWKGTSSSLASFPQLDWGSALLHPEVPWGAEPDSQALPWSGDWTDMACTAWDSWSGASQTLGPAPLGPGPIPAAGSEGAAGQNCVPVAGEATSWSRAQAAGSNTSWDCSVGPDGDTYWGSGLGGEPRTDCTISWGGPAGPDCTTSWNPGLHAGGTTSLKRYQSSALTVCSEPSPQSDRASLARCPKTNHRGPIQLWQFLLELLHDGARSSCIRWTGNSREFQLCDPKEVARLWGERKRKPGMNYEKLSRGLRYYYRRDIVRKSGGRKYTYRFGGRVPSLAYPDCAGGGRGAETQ
The conditions noted are these: protein: recombinant; tags: N-terminal GST; dsDNA, one strand shown. A digest of the protocol: as §1

Another assay deals with T5, ELF3 (Homo sapiens, UniProt P78545 1-371).
T5 sequence: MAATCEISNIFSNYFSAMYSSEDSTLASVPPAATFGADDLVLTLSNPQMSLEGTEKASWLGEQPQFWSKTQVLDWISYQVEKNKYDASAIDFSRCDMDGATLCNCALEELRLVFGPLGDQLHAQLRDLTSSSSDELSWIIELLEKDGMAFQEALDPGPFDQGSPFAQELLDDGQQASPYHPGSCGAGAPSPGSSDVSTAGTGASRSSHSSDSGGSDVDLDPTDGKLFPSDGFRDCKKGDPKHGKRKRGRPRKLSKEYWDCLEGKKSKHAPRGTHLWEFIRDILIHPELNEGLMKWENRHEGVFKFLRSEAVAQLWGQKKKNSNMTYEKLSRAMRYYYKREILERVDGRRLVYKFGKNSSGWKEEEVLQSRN
The conditions noted are these: protein: recombinant; tags: N-terminal GST; dsDNA, one strand shown. A digest of the protocol:
as §1

For a further assay, the target named is CRX (Homo sapiens, UniProt O43186 1-299). The conditions noted are these: protein: recombinant; tags: N-terminal GST; dsDNA, one strand shown. The method in brief: as §1
Sequence of CRX (O43186 whole entry): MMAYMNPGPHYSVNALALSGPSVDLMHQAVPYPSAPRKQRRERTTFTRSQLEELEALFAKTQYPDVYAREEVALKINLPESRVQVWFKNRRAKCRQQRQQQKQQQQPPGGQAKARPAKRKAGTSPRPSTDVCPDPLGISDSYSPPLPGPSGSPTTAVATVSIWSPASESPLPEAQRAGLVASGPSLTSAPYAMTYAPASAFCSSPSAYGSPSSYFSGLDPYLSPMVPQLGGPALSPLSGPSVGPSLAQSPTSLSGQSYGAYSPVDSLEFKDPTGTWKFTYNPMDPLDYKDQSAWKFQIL
In another assay the target is ETV1 (Homo sapiens, UniProt P50549 1-477). The conditions noted are these: protein: recombinant; tags: N-terminal GST; dsDNA, one strand shown. A digest of the protocol:
as §1

Another assay addresses T6, ERF (Homo sapiens, UniProt P50548 1-548).
T6 sequence: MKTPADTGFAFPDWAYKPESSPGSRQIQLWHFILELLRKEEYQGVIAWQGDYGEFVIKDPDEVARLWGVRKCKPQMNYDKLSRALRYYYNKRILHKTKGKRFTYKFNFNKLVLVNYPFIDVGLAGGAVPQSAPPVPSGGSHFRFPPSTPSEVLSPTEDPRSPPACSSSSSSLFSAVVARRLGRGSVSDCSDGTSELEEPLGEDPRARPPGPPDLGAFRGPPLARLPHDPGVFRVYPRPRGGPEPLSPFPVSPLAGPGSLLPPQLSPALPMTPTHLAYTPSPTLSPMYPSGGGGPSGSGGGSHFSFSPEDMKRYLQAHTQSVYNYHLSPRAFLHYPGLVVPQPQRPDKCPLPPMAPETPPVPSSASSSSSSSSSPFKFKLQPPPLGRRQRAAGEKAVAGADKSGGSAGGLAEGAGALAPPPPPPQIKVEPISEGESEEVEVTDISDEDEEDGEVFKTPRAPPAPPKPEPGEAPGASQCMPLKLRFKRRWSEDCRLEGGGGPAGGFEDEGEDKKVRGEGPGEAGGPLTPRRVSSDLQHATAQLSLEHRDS
The conditions noted are these: protein: recombinant; tags: N-terminal GST; dsDNA, one strand shown. A digest of the protocol:
as §1

The target of another assay is T7, ETV3L (Homo sapiens, UniProt Q6ZN32 1-361).
T7 sequence: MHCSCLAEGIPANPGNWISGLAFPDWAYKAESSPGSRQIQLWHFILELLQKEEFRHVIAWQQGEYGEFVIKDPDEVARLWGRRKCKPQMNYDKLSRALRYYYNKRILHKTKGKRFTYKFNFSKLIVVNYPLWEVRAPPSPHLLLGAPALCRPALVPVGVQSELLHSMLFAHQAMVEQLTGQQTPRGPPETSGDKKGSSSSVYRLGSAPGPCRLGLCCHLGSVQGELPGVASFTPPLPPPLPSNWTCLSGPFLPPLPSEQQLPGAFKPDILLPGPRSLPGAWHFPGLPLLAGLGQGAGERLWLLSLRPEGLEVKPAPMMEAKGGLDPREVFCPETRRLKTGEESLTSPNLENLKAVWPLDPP
The conditions noted are these: protein: recombinant; tags: N-terminal GST; dsDNA, one strand shown. The method in brief: as §1

The target of another assay is T8, ETS2 (Homo sapiens, UniProt P15036 1-469).
T8 sequence: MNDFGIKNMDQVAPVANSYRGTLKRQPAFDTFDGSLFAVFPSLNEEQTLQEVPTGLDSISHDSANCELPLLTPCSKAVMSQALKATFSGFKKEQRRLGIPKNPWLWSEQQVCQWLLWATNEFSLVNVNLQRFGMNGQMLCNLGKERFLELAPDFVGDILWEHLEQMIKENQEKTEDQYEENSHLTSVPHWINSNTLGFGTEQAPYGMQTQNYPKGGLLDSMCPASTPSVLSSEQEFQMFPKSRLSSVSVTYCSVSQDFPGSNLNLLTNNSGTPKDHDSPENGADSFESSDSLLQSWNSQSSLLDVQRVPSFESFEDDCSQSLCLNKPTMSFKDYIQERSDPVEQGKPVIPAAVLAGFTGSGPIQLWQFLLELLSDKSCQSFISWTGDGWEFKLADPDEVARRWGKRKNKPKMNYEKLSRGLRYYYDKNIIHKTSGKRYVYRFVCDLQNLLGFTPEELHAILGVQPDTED
The conditions noted are these: protein: recombinant; tags: N-terminal GST; dsDNA, one strand shown. A digest of the protocol:
as §1

A further assay has as its target T9, SPDEF (Homo sapiens, UniProt O95238 1-335).
T9 sequence: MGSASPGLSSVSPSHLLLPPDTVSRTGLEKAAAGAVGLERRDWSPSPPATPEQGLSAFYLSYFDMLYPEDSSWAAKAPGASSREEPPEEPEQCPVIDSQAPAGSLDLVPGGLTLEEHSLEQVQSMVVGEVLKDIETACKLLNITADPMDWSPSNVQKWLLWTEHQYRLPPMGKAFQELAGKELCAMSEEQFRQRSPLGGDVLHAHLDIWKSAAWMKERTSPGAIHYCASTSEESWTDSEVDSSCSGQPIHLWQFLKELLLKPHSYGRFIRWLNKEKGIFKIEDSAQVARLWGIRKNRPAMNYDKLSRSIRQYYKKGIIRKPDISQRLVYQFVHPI
The conditions noted are these: protein: recombinant; tags: N-terminal GST; dsDNA, one strand shown. A digest of the protocol: as §1

In the next assay the target is T10, ETV7 (Homo sapiens, UniProt Q9Y603 1-341).
T10 sequence: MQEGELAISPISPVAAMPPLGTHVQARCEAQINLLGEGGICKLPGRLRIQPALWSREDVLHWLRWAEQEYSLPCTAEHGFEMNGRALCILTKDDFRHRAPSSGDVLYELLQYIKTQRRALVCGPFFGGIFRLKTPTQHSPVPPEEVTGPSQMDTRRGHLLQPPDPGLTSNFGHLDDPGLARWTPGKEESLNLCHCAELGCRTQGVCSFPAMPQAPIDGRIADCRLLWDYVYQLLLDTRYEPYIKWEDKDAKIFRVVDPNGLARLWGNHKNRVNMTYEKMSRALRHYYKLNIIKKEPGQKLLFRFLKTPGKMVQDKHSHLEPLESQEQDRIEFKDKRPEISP
The conditions noted are these: protein: recombinant; tags: N-terminal GST; dsDNA, one strand shown. A digest of the protocol: as §1

A further assay concerns the target T11, ELF5 (Homo sapiens, UniProt Q9UKW6-2 1-255).
T11 sequence: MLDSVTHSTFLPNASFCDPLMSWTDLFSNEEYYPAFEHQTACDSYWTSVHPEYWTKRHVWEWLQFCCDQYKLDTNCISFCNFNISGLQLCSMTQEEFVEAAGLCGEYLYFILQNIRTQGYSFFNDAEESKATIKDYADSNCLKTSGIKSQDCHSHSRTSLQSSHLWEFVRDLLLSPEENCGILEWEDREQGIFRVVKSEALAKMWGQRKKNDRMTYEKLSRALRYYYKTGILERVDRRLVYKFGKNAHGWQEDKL
The conditions noted are these: protein: recombinant; tags: N-terminal GST; dsDNA, one strand shown. The method in brief: as §1

A further assay has as its target T12, ETV3 (Homo sapiens, UniProt P41162-2 1-143).
T12 sequence: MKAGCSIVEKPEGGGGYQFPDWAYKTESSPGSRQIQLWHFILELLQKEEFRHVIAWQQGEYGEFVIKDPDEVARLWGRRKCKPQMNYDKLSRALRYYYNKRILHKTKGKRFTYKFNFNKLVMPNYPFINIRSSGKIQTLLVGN
The conditions noted are these: protein: recombinant; tags: N-terminal GST; dsDNA, one strand shown. The method in brief: as §1

The target of another assay is ETV6 (Homo sapiens, UniProt P41212 1-452). The conditions noted are these: protein: recombinant; tags: N-terminal GST; dsDNA, one strand shown. A digest of the protocol: as §1
Sequence of ETV6 (P41212 whole entry): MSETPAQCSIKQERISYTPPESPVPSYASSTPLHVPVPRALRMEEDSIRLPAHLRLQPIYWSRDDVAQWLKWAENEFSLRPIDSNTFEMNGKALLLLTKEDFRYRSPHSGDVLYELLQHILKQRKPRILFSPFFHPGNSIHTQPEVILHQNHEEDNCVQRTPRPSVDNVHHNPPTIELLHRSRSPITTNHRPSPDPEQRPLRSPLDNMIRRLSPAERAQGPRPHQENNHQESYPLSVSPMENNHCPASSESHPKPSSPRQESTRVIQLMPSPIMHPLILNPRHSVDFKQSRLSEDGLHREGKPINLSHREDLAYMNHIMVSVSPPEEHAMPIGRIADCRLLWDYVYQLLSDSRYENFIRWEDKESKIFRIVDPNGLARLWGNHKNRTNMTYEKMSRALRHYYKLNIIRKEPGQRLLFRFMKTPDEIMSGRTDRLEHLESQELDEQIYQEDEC

Sequence of HSF1 (Q00613 whole entry): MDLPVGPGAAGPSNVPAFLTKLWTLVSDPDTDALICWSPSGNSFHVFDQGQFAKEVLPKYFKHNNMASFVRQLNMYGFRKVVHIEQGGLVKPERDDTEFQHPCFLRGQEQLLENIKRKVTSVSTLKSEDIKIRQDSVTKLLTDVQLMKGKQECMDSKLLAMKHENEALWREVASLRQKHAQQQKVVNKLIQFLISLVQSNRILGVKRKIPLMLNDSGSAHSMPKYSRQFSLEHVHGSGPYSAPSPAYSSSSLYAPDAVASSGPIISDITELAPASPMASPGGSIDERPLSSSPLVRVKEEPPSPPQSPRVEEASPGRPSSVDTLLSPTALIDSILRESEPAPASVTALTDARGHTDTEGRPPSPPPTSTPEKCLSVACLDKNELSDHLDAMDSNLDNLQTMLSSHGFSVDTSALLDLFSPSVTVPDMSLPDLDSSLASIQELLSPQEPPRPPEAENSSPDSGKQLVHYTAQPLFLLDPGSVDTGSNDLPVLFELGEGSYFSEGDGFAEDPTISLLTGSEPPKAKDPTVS
Sequence of ETV1 (P50549 whole entry): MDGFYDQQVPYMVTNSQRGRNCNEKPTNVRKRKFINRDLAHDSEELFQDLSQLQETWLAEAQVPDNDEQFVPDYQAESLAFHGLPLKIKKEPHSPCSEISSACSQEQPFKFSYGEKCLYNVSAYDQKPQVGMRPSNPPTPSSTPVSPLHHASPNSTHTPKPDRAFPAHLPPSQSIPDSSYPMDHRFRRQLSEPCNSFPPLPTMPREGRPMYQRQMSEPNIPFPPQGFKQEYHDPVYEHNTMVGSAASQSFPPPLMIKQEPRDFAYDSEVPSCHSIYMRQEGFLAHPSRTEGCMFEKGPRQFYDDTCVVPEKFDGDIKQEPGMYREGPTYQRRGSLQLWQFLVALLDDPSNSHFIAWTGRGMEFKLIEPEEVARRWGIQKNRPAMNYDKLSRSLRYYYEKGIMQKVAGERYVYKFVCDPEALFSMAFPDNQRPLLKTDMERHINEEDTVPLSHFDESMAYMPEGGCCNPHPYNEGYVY

As for TACTAC, the binding signal with FEV is 1.35 fold enrichment (6-mer frequency, TF over GST control); with ETV5, 1.33 fold enrichment (6-mer frequency, TF over GST control); in the assay with HSF1, 1.17 fold enrichment (6-mer frequency, TF over GST control); with SPIC, 1.26 fold enrichment (6-mer frequency, TF over GST control); with ELF4, 1.36 fold enrichment (6-mer frequency, TF over GST control); with ELK4, 1.19 fold enrichment (6-mer frequency, TF over GST control). The binding signal in the assay with ETV2 was 1.38 fold enrichment (6-mer frequency, TF over GST control); with ELF3 it was 1.08 fold enrichment (6-mer frequency, TF over GST control); with CRX, 1.13 fold enrichment (6-mer frequency, TF over GST control); with ETV1, 1.24 fold enrichment (6-mer frequency, TF over GST control); with ERF it was 1.3 fold enrichment (6-mer frequency, TF over GST control); with ETV3L, 1.41 fold enrichment (6-mer frequency, TF over GST control). Also, the binding signal with ETS2 is 1.34 fold enrichment (6-mer frequency, TF over GST control); with SPDEF it was 1.34 fold enrichment (6-mer frequency, TF over GST control); in the assay with ETV7, 1.47 fold enrichment (6-mer frequency, TF over GST control); with ELF5, 1.36 fold enrichment (6-mer frequency, TF over GST control); with ETV3, 1.29 fold enrichment (6-mer frequency, TF over GST control); with ETV6 it was 1.38 fold enrichment (6-mer frequency, TF over GST control).
